Test results as given in PubChem BioAssay (NCATS).
Records with an inconclusive call do not appear. Activity calls are given as the source filed them. The call rests on the fitted dose curve; in most records, active means well fitted inhibition curve with a large enough effect; inconclusive means small, poorly fitted or top-dose-only effect; inactive means flat fitted curve, though single readings scatter.

Key:
[1] = tested on: FAB9; assay: qHTS profiling for inhibitors of Plasmodium falciparum proliferation (AID 504749); conditions: P. falciparum in erythrocytes, SYBR Green DNA, 72 h; series mostly up to 28.7 µM
How it was run: (§1)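 Fluorescence of SYBR Green-bound parasite DNA, read at 485/535 nm, served as the growth measure. Infected erythrocytes were cultured with compound 72 h; artemisinin (0.29 uM) and DMSO wells defined the normalization range.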

[2] = tested on: GB4; assay: as above; conditions: P. falciparum in erythrocytes, SYBR Green DNA, 72 h; series mostly up to 28.7 µM
How it was run: as §1

[3] = tested on: HB3; assay: as above; conditions: P. falciparum in erythrocytes, SYBR Green DNA, 72 h; series mostly up to 28.7 µM
How it was run: as §1

[4] = tested on: ICS; assay: as above; conditions: P. falciparum in erythrocytes, SYBR Green DNA, 72 h; series mostly up to 28.7 µM
How it was run: as §1

[5] = tested on: JCK; assay: as above; conditions: P. falciparum in erythrocytes, SYBR Green DNA, 72 h; series mostly up to 28.7 µM
How it was run: as §1

[6] = tested on: N140; assay: as above; conditions: P. falciparum in erythrocytes, SYBR Green DNA, 72 h; series mostly up to 28.7 µM
How it was run: as §1

[7] = tested on: P93_24; assay: as above; conditions: P. falciparum in erythrocytes, SYBR Green DNA, 72 h; series mostly up to 28.7 µM
How it was run: as §1

[8] = tested on: P94_40; assay: as above; conditions: P. falciparum in erythrocytes, SYBR Green DNA, 72 h; series mostly up to 28.7 µM
How it was run: as §1

[9] = tested on: PAD; assay: as above; conditions: P. falciparum in erythrocytes, SYBR Green DNA, 72 h; series mostly up to 28.7 µM
How it was run: as §1

[10] = tested on: PC15; assay: as above; conditions: P. falciparum in erythrocytes, SYBR Green DNA, 72 h; series mostly up to 28.7 µM
How it was run: as §1

[11] = tested on: PC26; assay: as above; conditions: P. falciparum in erythrocytes, SYBR Green DNA, 72 h; series mostly up to 28.7 µM
How it was run: as §1

[12] = tested on: PC49; assay: as above; conditions: P. falciparum in erythrocytes, SYBR Green DNA, 72 h; series mostly up to 28.7 µM
How it was run: as §1

[13] = tested on: SC27B; assay: as above; conditions: P. falciparum in erythrocytes, SYBR Green DNA, 72 h; series mostly up to 28.7 µM
How it was run: as §1

[14] = tested on: TAB109; assay: as above; conditions: P. falciparum in erythrocytes, SYBR Green DNA, 72 h; series mostly up to 28.7 µM
How it was run: as §1

[15] = tested on: TAB113; assay: as above; conditions: P. falciparum in erythrocytes, SYBR Green DNA, 72 h; series mostly up to 28.7 µM
How it was run: as §1

[16] = tested on: TAB165; assay: as above; conditions: P. falciparum in erythrocytes, SYBR Green DNA, 72 h; series mostly up to 28.7 µM
How it was run: as §1

[17] = tested on: W2; assay: as above; conditions: P. falciparum in erythrocytes, SYBR Green DNA, 72 h; series mostly up to 28.7 µM
How it was run: as §1

[18] = tested on: CRL-7250; assay: Cytotoxic Profiling of Annotated Libraries Using Quantitative High-Throughput Screening (AID 1296008); conditions: Five cell lines viability, CellTiter-Glo ATP luminescence, 48-72 h; max response: hits give low values; on max response: on the % scale 0 is the no-effect control and ±100 the full control effect
How it was run: (§2)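 Compounds were pin-transferred onto cells and incubated 48 or 72 hr at 37 degree Celsius, 95% humidity. CellTiter-Glo was added, plates sat 10 min at room temperature, then ATP-coupled luminescence was imaged as the viability read-out.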

[19] = tested on: HEK293; assay: as above; conditions: Five cell lines viability, CellTiter-Glo ATP luminescence, 48-72 h; max response: hits give low values
How it was run: as §2

[20] = tested on: HaCat; assay: as above; conditions: Five cell lines viability, CellTiter-Glo ATP luminescence, 48-72 h; max response: hits give low values
How it was run: as §2
Further: nearly all actives have a fitted effect of over 60% in size.
Potency means the concentration at half of the fitted maximal effect.

O=C(O)c1nn(Cc2ccc(Cl)cc2Cl)c2ccccc12
inactive: Potency [1] | Potency [2] | Potency [3] | Potency [4] | Potency [5] | Potency [6] | Potency [7] | Potency [8] | Potency [9] | Potency [10] | Potency [11] | Potency [12] | Potency [13] | Potency [14] | Potency [15] | Potency [16] | Potency [17]

COC(=O)C1=CCCN(C)C1
inactive: Potency [1] | Potency [2] | Potency [3] | Potency [4] | Potency [5] | Potency [6] | Potency [7] | Potency [8] | Potency [9] | Potency [10] | Potency [11] | Potency [12] | Potency [13] | Potency [14] | Potency [15] | Potency [16] | Potency [17]

O=C(O)CCCCCCNC1c2ccccc2CCc2ccccc21
inactive: max response [18] -2% | max response [19] 2.21% | max response [20] 0.465%

Cc1ccc(N=CN(C)C=Nc2ccc(C)cc2C)c(C)c1
inactive: Potency [1] | Potency [2] | Potency [3] | Potency [4] | Potency [5] | Potency [6] | Potency [7] | Potency [8] | Potency [9] | Potency [10] | Potency [11] | Potency [12] | Potency [13] | Potency [14] | Potency [15] | Potency [16] | Potency [17] | max response [18] -6.67% | outcome [19] | max response [20] -15.3%

CCc1cc(OC)c(C[C@H](C)N)cc1OC
inactive: max response [18] -4.69% | max response [20] 0.504%

COCC(=O)N(c1c(C)cccc1C)C(C)C(=O)OC (stereo not drawn)
inactive: Potency [1] | Potency [2] | Potency [3] | Potency [4] | Potency [5] | Potency [10] | Potency [11] | Potency [12] | Potency [13] | Potency [15] | Potency [17] | max response [18] 1.66% | max response [19] -19.3% | max response [20] 3.69%

CCOC(=O)NC(C)(C)Cc1ccc(Cl)cc1
inactive: max response [18] -4.28% | outcome [19] | max response [20] 1.84%

CC(C)C(Br)C(=O)NC(N)=O (stereo not drawn)
inactive: Potency [1] | Potency [2] | Potency [3] | Potency [4] | Potency [5] | Potency [6] | Potency [7] | Potency [8] | Potency [9] | Potency [10] | Potency [11] | Potency [12] | Potency [13] | Potency [14] | Potency [15] | Potency [16] | Potency [17] | outcome [18] | max response [19] 2.09% | max response [20] -11.8%

CN1C(=O)[C@@H](NC(=O)c2cc3ccccc3[nH]2)N=C(c2ccccc2)c2ccccc21
active: Potency [2] 15.1 µM | Potency [4] 8.91 µM | Potency [8] 11.2 µM | Potency [16] 10 µM | Potency [17] 7.57 µM | Potency [19] 11.9 µM
inactive: Potency [1] | Potency [5] | Potency [10] | Potency [12] | max response [18] -23.4%

OC(O)C(Cl)(Cl)Cl
inactive: Potency [1] | Potency [2] | Potency [3] | Potency [4] | Potency [5] | Potency [6] | Potency [7] | Potency [8] | Potency [9] | Potency [10] | Potency [11] | Potency [12] | Potency [13] | Potency [14] | Potency [15] | Potency [16] | max response [18] -3.66% | max response [19] -2.43% | outcome [20]

CN1C(=O)CN=C(c2ccccc2)c2cc([N+](=O)[O-])ccc21
inactive: Potency [1] | Potency [2] | Potency [4] | Potency [5] | Potency [6] | Potency [7] | Potency [8] | Potency [9] | Potency [10] | Potency [11] | Potency [12] | Potency [13] | Potency [14] | Potency [15] | Potency [16] | Potency [17] | outcome [18] | max response [19] -10% | outcome [20]

CC[C@]1(O)CC[C@H]2[C@@H]3CCC4=CCCC[C@@H]4[C@H]3CC[C@@]21C
inactive: Potency [1] | Potency [2] | Potency [3] | Potency [5] | Potency [10] | Potency [11] | Potency [12] | Potency [14] | max response [18] -110% | max response [19] -119%
active: Potency [8] 11.2 µM

Oc1c(Br)cc(Br)cc1Br
inactive: Potency [1] | Potency [2] | Potency [3] | Potency [4] | Potency [5] | Potency [6] | Potency [7] | Potency [8] | Potency [9] | Potency [10] | Potency [11] | Potency [12] | Potency [13] | Potency [14] | Potency [15] | Potency [16] | Potency [17] | max response [18] -10.6% | max response [19] 2.8% | max response [20] -13%

COc1cc(C[C@@H](C)N)c(OC)cc1Br
inactive: max response [18] 2.12% | max response [20] -1.26%

C[N+](C)(C)CCOC(=O)C(O)(c1ccccc1)c1ccccc1
inactive: Potency [1] | Potency [2] | Potency [3] | Potency [4] | Potency [5] | Potency [6] | Potency [7] | Potency [8] | Potency [9] | Potency [10] | Potency [11] | Potency [12] | Potency [13] | Potency [14] | Potency [15] | Potency [16] | Potency [17] | max response [18] 1.11% | max response [19] -0.686% | max response [20] 1.68%

Cc1ccc([N+](=O)[O-])[c]2c1[O][Hg]2
active: Potency [18] 1.5 µM | Potency [20] 6.68 µM

CCOP(=S)(OCC)O/N=C(\C#N)c1ccccc1
inactive: max response [18] -6.28% | outcome [19] | outcome [20]
